From PubChem BioAssay AID1852 (Sanford-Burnham Center for Chemical Genomics, 2009)
The campaign covered roughly 2,500 compounds. About 1,100 (44%) were called active. So high a share suggests a set chosen from earlier hits. The list shows a part of the results. Unmarked numbers belong to inactive results.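 How the source made its calls: active means inhibition above 50% at 4 µM in the single-point screen; inactive means inhibition of 50% or less.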

Assay: blockers of TNF-a NF-kB luciferase induction – cell-based, HEK293T NF-kB-Luc, luminescence, selectivity assay for NOD1/NOD2 signaling inhibitor project, primary screen (AID 1852)
Settings: TNF-a induced, 14 h, at 4 µM, active compounds read high

| SMILES | inhibition |
| --- | --- |
| O=[N+]([O-])c1cccc(/C=N\N=C2c3ccccc3-c3ccccc32)c1O | 7.7% |
| O=[N+]([O-])c1nn(-c2ccc3c(c2)OCCO3)n(O)c1=Nc1ccccc1 | 38% |
| CSc1cccc(NS(=O)(=O)c2ccc(-c3coc(C)n3)cc2)c1 | 24.6% |
| CC(C)C(=O)N1CCN(c2ccc(NC(=O)c3ccc4c(c3)OCCO4)cc2Cl)CC1 | 80.5% (active) |
| CCOc1cc(S(=O)(=O)NCc2ccncc2)ccc1Cl | 48.8% |
| COc1ccc(S(=O)(=O)c2c(O)cc(C)c(NS(=O)(=O)c3ccccc3)c2C)cc1 | 46.9% |
| COc1cc(C(=O)Nc2sc3c(c2C(=O)NCc2ccco2)CCCC3)cc(OC)c1OC | -39.2% |
| Cc1cc(C)c(C)c(S(=O)(=O)N2CCN(c3ncnc4sc(C)c(C)c34)CC2)c1C | 75.3% (active) |
| CCOC(=O)C1CCN(S(=O)(=O)c2ccc3c(c2)N(C(C)=O)CC(C)S3)CC1 (centres undefined) | 5.4% |
| O=C(Nc1ccc(S(=O)(=O)Nc2ccc(F)cc2)cc1)c1ccc(CN2CCOCC2)cc1 | 61.1% (active) |
| CC1(C)C=C2[C@H]3CC[C@@H]4[C@@]5(C)CCC(=O)C(C)(C)[C@@H]5CC[C@@]4(C)[C@]3(C)CC[C@@]2(C(=O)O)CC1 | 1.3% |
| CCOC(=O)c1oc2ccc(S(=O)(=O)n3nc(-c4ccc(OC)cc4)cc3N)cc2c1C | 60.2% (active) |
| COc1ccc(NS(=O)(=O)c2ccc3c(c2)NC(=O)C(C)S3)cc1 (centres undefined) | 9.8% |
| CCOC(=O)CSc1n[nH]c(NC(=O)CC)n1 | -7.7% |
| CCCCCOc1ccc(/C=C/c2c([N+](=O)[O-])c(=O)n(C)c(=O)n2C)cc1 | 21.4% |
| CCOC(=O)c1sc(N2C(=O)C(O)=C(C(=O)c3ccco3)C2c2cccc([N+](=O)[O-])c2)nc1C (centres undefined) | 23.8% |
| Cc1nc(N)c(C#N)c(-c2cccnc2)c1-c1ccccc1 | 98.5% (active) |
| Cc1cccnc1Nc1nc(-c2ccccn2)cs1 | 104% (active) |
| COc1ccccc1/C=C/C(=O)c1c2c(c(C)[nH]c1=O)CCCC2 | 80.6% (active) |
| O=C(N/N=C/c1cn(-c2ccccc2)nc1-c1cc2ccccc2o1)c1c[nH]c2ccccc12 | -224% |
| COc1cc(NS(=O)(=O)c2ccc3ccccc3c2)c2ncccc2c1 | 55.6% (active) |
| CCC(C)c1ccc(C(C)NC(=S)NC2CCCCC2)cc1 (centres undefined) | 21.1% |
| COc1ccc(CCNC(=S)N2CCC(Cc3ccccc3)CC2)cc1OC | 47.4% |
| CC[C@@]1(O)C(=O)OCc2c1cc1n(c2=O)Cc2cc3c(N)cccc3nc2-1 | 88.3% (active) |

| SMILES | inhibition |
| --- | --- |
| CCC(=O)Nc1nc2ccccc2n1Cc1ccccc1Cl | 75.1% (active) |
| Nc1ncc(Br)cc1S(=O)(=O)Nc1cc(C(F)(F)F)cc(C(F)(F)F)c1 | 78% (active) |
| COc1ccc(S(=O)(=O)Nc2cc(SCC(=O)O)c(O)c3ccccc23)cc1 | 98.3% (active) |
| CC(Sc1nnc2c(n1)[nH]c1ccccc12)C(=O)NC1CCCCC1 (centres undefined) | 30% |
| CCCCc1c(C)c(C#N)c2[nH]c3ccccc3n2c1=O | 44.9% |
| CS(=O)(=O)C1=NN2C(=N)/C(=C\c3ccc(OCCOc4ccccc4)cc3)C(=O)N=C2S1 | -28.3% |
| COc1ccccc1COc1ccc2c(C)c(CCC(=O)O)c(=O)oc2c1C | 5.6% |
| C/C=C/Cn1c(SCc2ccc(C)cc2)nc2c1c(=O)[nH]c(=O)n2C | 18.9% |
| COc1cc(/C=C/[N+](=O)[O-])ccc1OCc1cccc(C(=O)O)c1 | 46% |
| CCSc1nc2c(c(=O)[nH]c(=O)n2C)n1C/C=C(/C)Cl | 11.6% |
| Cc1cc(Br)ccc1NC(=O)CNC(=O)Cn1ncc(Cl)c(Cl)c1=O | 94.4% (active) |
| COC(=O)C(=Cc1ccc(OCc2ccc([N+](=O)[O-])cc2)c(OC)c1)C(=O)OC | 18% |
| COc1cccc(Cn2c(NCc3cccnc3)nc3c2c(=O)n(C)c(=O)n3C)c1 | 37.8% |
| O=C(CCCN1C(=O)/C(=C/c2ccccc2Cl)SC1=S)NNC(=O)c1ccc(Cl)cc1 | 76.9% (active) |
| O=S1(=O)C=C(Sc2nc3cc(Cl)ccc3o2)c2ccccc21 | 91.1% (active) |
| Cc1ccc(S(=O)(=O)Nc2nc3ccccc3nc2Nc2cccc(S(=O)(=O)N3CCCC3)c2)cc1 | 71% (active) |
| CCn1c(=O)c2c(cnn2C)c2ccccc21 | 81.7% (active) |
| COc1ccccc1N1CCN(C(=S)Nc2ccc3nc(N4CCOCC4)cc(C)c3c2)CC1 | 38.6% |
| O=C(Nc1ccc(N2CCCC2)c(Cl)c1)c1ccc([N+](=O)[O-])o1 | -26.1% |
| O=C(Nc1nnc(S(=O)(=O)N2CCCCCC2)s1)c1ccc(Br)cc1 | -43.1% |
| O=C(Nc1nc2c(Cl)cccc2s1)c1ccc([N+](=O)[O-])o1 | 6.3% |
| Cc1oc2c(c1C(=O)NCc1cccnc1)C(=O)c1ccccc1C2=O | 97.7% (active) |
| Cc1nc2ccc(NS(=O)(=O)c3ccc4c(c3)OCCO4)cc2s1 | 72.1% (active) |
| C/C(=N\NC(=O)c1ccc(Cl)cc1)c1ccccn1 | 103% (active) |

| SMILES | inhibition |
| --- | --- |
| O=[N+]([O-])c1ccc(O)c(Nc2ncnc3ccc(Br)cc23)c1 | 14.6% |
| CC1CCCC(NC(=O)NC(=O)CCl)C1C (centres undefined) | 69.1% (active) |
| CCOC(=O)c1ccc(NC(=O)Cn2ncc(Cl)c(Cl)c2=O)cc1 | 60.3% (active) |
| N#C/C(=C\c1ccc(O)c([N+](=O)[O-])c1)c1nc2ccccc2s1 | 76.9% (active) |
| Cc1nn(-c2ccccc2)c(Cl)c1CN(C(=O)CCl)c1cccc2ccccc12 | 14.9% |
| COc1ccc(CNS(=O)(=O)c2ccc3c(c2)CC(C)N3C(=O)C2CC2)cc1 (centres undefined) | 30% |
| Cc1cc(C(=O)Nc2ccc(Cl)cc2)c(C)n1-c1ccccc1 | 56.3% (active) |
| COc1ccc(-n2ncc3c(N(C)C4CCCCC4)ncnc32)cc1 | 23.2% |
| CCN(CC)c1ccc(S(=O)(=O)N2CCOCC2)cc1NC(=O)CN1CCc2ccccc2C1 | 21.6% |
| CCNS(=O)(=O)c1ccc(NC(=O)Cn2cc([N+](=O)[O-])cn2)cc1 | 25% |
| O=C(Nc1nnc(-c2ccccc2)o1)c1ccc(Cl)cc1 | 104% (active) |
| COc1ccc(C)cc1S(=O)(=O)N1CCN(C(=O)c2ncoc2-c2ccc(F)cc2)CC1 | 14.4% |
| Cc1nc([N+](=O)[O-])c(Br)n1Cc1ccc(Cl)c(Cl)c1 | 7.2% |
| COc1cccc(N2CCN(c3ncnc4c3[nH]c3ccccc34)CC2C)c1 (centres undefined) | 106% (active) |
| CCC1CCCCN1S(=O)(=O)c1ccc(NC(=O)c2ccncc2)cc1 (centres undefined) | 9.7% |
| Cc1nc2ccccc2c2oc(C(=O)NCC3COc4ccccc4O3)cc12 (centres undefined) | 39.3% |
| O=C(CSC1=NNC(c2ccccn2)S1)Nc1ccccc1 (centres undefined) | 50.1% (active) |
| COc1ccc(C(=O)N/N=C(\C)c2ccccn2)cc1OC | 106% (active) |
| Cc1ccc(OCc2nnc(SC3CCc4ccccc4C3=O)n2C)cc1 (centres undefined) | 17.5% |
| CCN(CC)S(=O)(=O)c1ccc(Oc2ccc(S(=O)(=O)N(CC)CC)cc2)cc1 | 70.1% (active) |
| CCOC(=O)c1c(-c2ccccc2)oc2cc(Br)c(O)c(C=O)c12 | 50% |
| Cc1sc(NC(=O)c2ccccc2)c(C(c2ccccn2)N2CCN(CCO)CC2)c1C (centres undefined) | 51.9% (active) |
| Cc1cc(C(=O)CCl)c(C)n1CCc1ccc(F)cc1 | 55.6% (active) |
| Fc1cc(F)c2nc(Nc3nc4c(F)cccc4s3)sc2c1 | -17.5% |

| SMILES | inhibition |
| --- | --- |
| Cc1c(C(=O)N2CCN(Cc3ccc4c(c3)OCO4)CC2)sc2ncnc(N3CCN(c4ccccc4)CC3)c12 | 98.5% (active) |
| COc1cccc(Nc2nc3ccccc3nc2NS(=O)(=O)c2cccs2)c1 | 7.5% |
| O=C(Nc1ccc(Oc2cccc(C(F)(F)F)c2)nc1)c1cccs1 | 49.2% |
| COc1ccc(NC(=O)c2cc(-c3ccco3)nc3ccccc23)cc1S(=O)(=O)N1CCOCC1 | 45.6% |
| C#Cc1ccc([C@@H]2C=C(C(=O)N3CCN(Cc4ccccc4)CC3)O[C@H](OCCCCO)C2)cc1 | 61.3% (active) |
| COc1cc(C(=O)Nc2scc(-c3ccc(Br)cc3)c2C(=O)O)cc(OC)c1OC | 21.5% |
| COc1ccc(-n2cnc3c(sc4nc(N5CCOCC5)c5c(c43)CCCC5)c2=O)cc1 | 46.4% |
| CCC(=O)Nc1cccc(C(=O)/C=C/c2cc(Br)ccc2OC)c1 | 77.3% (active) |
| C=CC[n+]1c(/C=C2\C=Cc3cc(C)ccc3N2CC)ccc2ccccc21 | 74.1% (active) |
| COc1cccc(N=Nc2ccc3cccnc3c2O)c1 | 54.2% (active) |
| CCOc1ccc(CCNC(=O)c2ccc3c(=O)[nH]c4c(C(=O)NC(C)C)sc(=S)n4c3c2)cc1 | 50.9% (active) |
| O=C(CN1CCCC1)N/N=C/c1c(O)ccc2ccccc12 | 87.6% (active) |
| COCC(C)n1c(C)cc(C(=O)COc2ccc(C)nc2[N+](=O)[O-])c1C (centres undefined) | 41% |
| Cc1nc([N+](=O)[O-])c(Br)n1Cc1ccccc1 | 22.9% |
| CCCCCCc1cc2cc(-c3nnc(-c4cc(OC)c(OC)c(OC)c4)o3)c(=O)oc2cc1O | 69.4% (active) |
| Cc1ccc(CSC(Nc2ccc(F)cc2)=C(C#N)C#N)cc1 | 74.6% (active) |
| CC(C)C(=O)N1CCN(c2nc(-c3ccc(Cl)cc3)cs2)CC1 | -37.6% |
| O=C(N/N=C/c1ccc([N+](=O)[O-])o1)c1cc2ccccc2o1 | 52.9% (active) |
| O=C(c1ccc(Cn2c(=S)[nH]c3ccccc3c2=O)cc1)N1CCN(c2ccccn2)CC1 | 17.4% |
| O=C1NC(=O)/C(=C/c2ccccc2OCc2ccccc2)S1 | 16.2% |
| CCC(C(=O)Nc1cccnc1)c1ccccc1 (centres undefined) | 3.6% |
| CCOc1cc(/C=C2\CCC/C(=C\c3cc(Cl)c(O)c(OCC)c3)C2=O)cc(Cl)c1O | 87.7% (active) |
